Measurements reported in PubChem BioAssay AID1486 (The Scripps Research Institute Molecular Screening Center, 2009).
Among all 220,000 compounds or so, about 2,400 (1.1%) were called active. This is one part of a sample in which actives are shown more often than they occur. Values without a mark were called inactive.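 Rule for the calls: active = inhibition above a per-campaign cutoff, the mean inhibition of all tested compounds plus 3 SD (cut at about 27% in these data); inactive = the rest.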

Experiment: growth loss in parental Ba/F3 cells – cell-based, murine pro-B, CellTiter-Glo luminescence, counter-screen for JAK2V617F inhibitor project (AID 1486);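 note: 0% = DMSO wells and 100% = JAK Inhibitor I control wells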
Details: Ba/F3 parental viability, CellTiter-Glo ATP luminescence; at 5.6 µM; hits give high values

Row | Compound | inhibition
1 | Cc1cccc(NC(=O)COc2ccc(Br)cc2C)n1 | 6.66%
2 | Oc1ccc2ccccc2c1C=Nc1ccccc1 | 3.24%
3 | CC(=O)Nc1nc(N(C)C)nc(N(C)C)n1 | 2.27%
4 | C=CCNC(=S)N/N=C/c1ccc(C)s1 | -10.6%
5 | CCOC(=O)c1ccc(NNC(C)=O)c([N+](=O)[O-])c1 | -0.42%
6 | COC(=O)C1CCN(C(=O)c2cc(=O)[nH]c3ccccc23)CC1 | 5.12%
7 | COc1ccc(N2C(=O)CNC2=S)cc1 | 2.23%
8 | Cc1noc(C)c1C(=O)OCC(=O)/C=C1\N(C)c2ccccc2C1(C)C | 4.98%
9 | Cc1ccc(C(=O)N/N=C\c2cc(Br)c(Br)o2)cn1 | 1.1%
10 | COc1ccc(NC(=S)Nc2ccccc2Cl)cn1 | 9.94%
11 | CC1(C)CC(=O)C/C(=N\NC(=O)c2cccs2)C1 | 8.84%
12 | CN(C)c1cc[n+](Cc2ccccc2)cc1 | 66.3% (active)
13 | CCCOC(=O)c1[nH]c2c(c1C)C(=O)CC(c1cccs1)C2 (configuration not stated) | 75.9% (active)
14 | CCN1CCN(C(c2cccnc2)c2cc(Cl)c3cccnc3c2O)CC1 (configuration not stated) | 4.4%
15 | Cc1cc(C(=O)CSc2nc(N)cc(=O)[nH]2)c(C)n1-c1cccc(F)c1 | 4.66%
16 | COc1ccc(Nc2nc(-c3ccccc3)cs2)cc1 | 4.08%
17 | Cc1nnc(CN(C)Cc2cn[nH]c2-c2ccc(-c3ccccc3)cc2)o1 | 3.87%
18 | Cc1ccc(NC(=O)CN(C)CC(=O)Nc2cccc(F)c2)cc1[N+](=O)[O-] | 27.9% (active)
19 | CNC(=O)Nc1cc(C(C)(C)C)no1 | 54.8% (active)

Row | Compound | inhibition
20 | CC(C)(C)SCCNC(=O)c1cccc([N+](=O)[O-])c1 | 5.58%
21 | O=c1oc2ccccc2cc1-c1csc(Nc2ccc(O)cc2)n1 | 37.3% (active)
22 | CC1=CC(C)(C)NC(=S)N1NC(=O)c1ccccc1Cl | -3.65%
23 | CC(=O)c1ccc2c(c1)OCCOCCOc1ccc(C(C)=O)cc1OCCOCCO2 | 6.46%
24 | Cc1ccc(CNC(=O)CCNC(=O)Cn2ccc3ccccc3c2=O)cc1 | 8.67%
25 | COc1cc2c(cc1OC)CN(C(=O)c1ccc(S(=O)(=O)N3CCCCCC3)cc1)CC2 | 10%
26 | Cc1ccnc(NC(=O)c2ccc(NC(=O)c3ccco3)cc2)c1 | -0.11%
27 | CCCCNc1nc2c(c(=O)n(C)c(=O)n2C)n1Cc1cccc(OC)c1 | 48.4% (active)
28 | CCN(CC)CCCN=Cc1c(O)n(-c2ccc(C)cc2)c(=O)c2ccccc12 | 1.41%
29 | C=CCNC(=S)NNC(=O)c1cc(Cl)ccc1OC | 2.83%
30 | CN1CCN(C(=O)CCc2nc(-c3ccc(Cl)cc3)no2)CC1 | 5.12%
31 | Cc1ccc(CN2CCN(Cc3ccccc3-c3ccco3)CC2CCO)o1 (configuration not stated) | 6.27%
32 | COC(=O)c1ccc(/C=N/N2C(C)CCCC2C)cc1 (configuration not stated) | -0.91%
33 | O=C(Nc1ccccc1Cl)c1ccc2nsnc2c1 | 9.68%
34 | Cc1c(CCO)c(=O)n(-c2ccccc2)n1S(=O)(=O)c1ccc(F)cc1 | 41% (active)
35 | O=C(C1CCCO1)N1CCN(C(=S)Nc2cccc(Cl)c2)CC1 (configuration not stated) | 9.12%
36 | O=C(NC(Nc1nc2ccc([N+](=O)[O-])cc2s1)(C(F)(F)F)C(F)(F)F)c1ccccc1 | 53.4% (active)
37 | COC(=O)[C@H](Cc1ccccc1)NC(=O)[C@@H]1C[C@H]1[C@@H](NC(=O)OCc1ccccc1)c1ccccc1 | 1.6%
38 | COc1ccc(-n2nnnc2-c2nc3ccccc3s2)cc1 | 2.01%

Row | Compound | inhibition
39 | COc1ccc2[nH]c(C(=O)Nc3ccccc3Cl)cc2c1 | -2.76%
40 | Cc1ccc(/C=N/NC(=O)COc2ccccc2-c2ccccc2)cc1 | 83.4% (active)
41 | CC(C)C(C)(C#N)NC(=O)CSc1nncn1-c1ccccc1 (configuration not stated) | 6.72%
42 | COc1ccc(F)cc1S(=O)(=O)Nc1ccc2c(c1)OCO2 | 3.23%
43 | CC1=NOC(=O)/C1=C\c1ccccc1 | -2.02%
44 | COc1ccc(NC(=O)Nc2ccc3nc(C)c(C)nc3c2)cc1 | 1.19%
45 | COc1ccccc1-c1c(C#N)c(N)nc2c1CCC2 | 0.32%
46 | CC1=C/C(=N\OS(=O)(=O)c2ccccc2)C=CC1=O | 32.1% (active)
47 | COc1cc(NS(=O)(=O)c2ccc(NC(C)=O)cc2)cc(OC)c1 | 6.53%
48 | Cc1csc(NC(=O)NC2(C(F)(F)F)Oc3ccccc3O2)n1 | 13.6%
49 | CCc1ccc(NC(=O)N2CCN(c3ccccc3)CC2)cc1 | 1.4%
50 | O=C(c1ccc(Cl)cc1)N1N=C(c2ccccn2)CC1(O)C(F)(F)F (configuration not stated) | 0.67%
51 | C=CCNc1scc(-c2ccccc2)[n+]1CC=C | 1.05%
52 | CN(C)c1ccc(/C=N/N(Cc2ccccc2)c2ccccc2)cc1 | 8.22%
53 | CC(C)CC(=O)N1CCC(O)(CS(=O)(=O)Cc2ccccc2)CC1 | 50.5% (active)
54 | CCOc1ccc(OCc2cccc(C(=O)N(CC)CC)c2)cc1 | 1.21%
55 | CCN(CC)c1ccc(/C=N/Nc2nc(C)cc(C)n2)c(O)c1 | 3.74%
56 | NS(=O)(=O)c1ccc(NC(=O)COC(=O)c2ccc(Cl)nc2)cc1 | 4.09%
57 | COc1ccc(S(=O)(=O)NCC2CCCN(C(=O)c3occc3C)C2)cc1 (configuration not stated) | 7.62%
